# According to PubChem BioAssay AID1159580 (chemical genetic matrix, 2015):
# About 2,000 (36%) of roughly 5,500 compounds were called active. About 18% were inconclusive and are not listed. Some of the results follow. Unmarked numbers belong to inactive results. Cut-off read from the data, not from the text of the source: active = normalized growth mostly below about 0.91 (no sharp cut-off); inconclusive = no clear call, values can overlap the other calls; inactive = mostly above about 0.92.
# Test: chemical genetic growth profiling, strain panel (AID 1159580);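 note: tested at 20 µM; growth read once vehicle control cultures reached saturation at 30 °C; 1 = growth at the plate median or of vehicle wells; lower values mean less growth of the strain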
# Settings: S. cerevisiae deletion strains, growth OD
# [1] = locus YHR030C, strain SLT2, hits give low values
# [2] = locus YHR079C, strain IRE1, hits give low values
# [3] = locus YJL095W, strain BCK1, hits give low values
# [4] = locus YJR066W, strain TOR1, hits give low values
# [5] = locus YLR113W, strain HOG1, hits give low values
# [6] = locus YNL183C, strain NPR1, hits give low values
# [7] = locus YOR231W, strain MKK1, hits give low values
# [8] = locus YPL256C, strain CLN2, hits give low values
compound,measurement,setting,value
CC(=O)Nc1ccc(/C=C/[N+](=O)[O-])cc1,normalized growth,"locus YAR019C, strain CDC15, hits give low values",0.977
same,normalized growth,"locus YBL105C, strain PKC1, hits give low values",0.972
same,normalized growth,"locus YBR135W, strain CKS1, hits give low values",0.976
same,normalized growth,"locus YBR136W, strain MEC1, hits give low values",0.964
same,normalized growth,"locus YBR160W, strain CDC28, hits give low values",0.98
same,normalized growth,"locus YDL017W, strain CDC7, hits give low values",0.98
same,normalized growth,"locus YDL028C, strain MPS1, hits give low values",0.973
same,normalized growth,"locus YDL101C, strain DUN1, hits give low values",0.994
same,normalized growth,"locus YDL108W, strain KIN28, hits give low values",0.972
same,normalized growth,"locus YDL132W, strain cdc53, hits give low values",0.975
same,normalized growth,"locus YDL214C, strain PRR2, hits give low values",0.857
same,normalized growth,"locus YDR052C, strain DBF4, hits give low values",0.98
same,normalized growth,"locus YDR054C, strain cdc34, hits give low values",0.974
same,normalized growth,"locus YDR226W, strain ADK1, hits give low values",0.975
same,normalized growth,"locus YDR477W, strain SNF1, hits give low values",0.809
same,normalized growth,"locus YER123W, strain YCK3, hits give low values",0.679
same,normalized growth,"locus YER133W, strain GLC7, hits give low values",0.806
same,normalized growth,"locus YFL009W, strain cdc4, hits give low values",0.974
same,normalized growth,"locus YFL029C, strain CAK1, hits give low values",0.962
same,normalized growth,"locus YFR003C, strain YPI1, hits give low values",0.982
same,normalized growth,"locus YFR019W, strain FAB1, hits give low values",0.629 (active)
same,normalized growth,"locus YFR028C, strain CDC14, hits give low values",0.972
same,normalized growth,"locus YGR040W, strain KSS1, hits give low values",0.807
same,normalized growth,"locus YGR052W, strain FMP48, hits give low values",0.843
same,normalized growth,"locus YGR092W, strain DBF2, hits give low values",0.816
same,normalized growth,[1],0.697 (active)
same,normalized growth,[2],0.809
same,normalized growth,"locus YHR082C, strain KSP1, hits give low values",0.804
same,normalized growth,"locus YHR205W, strain SCH9, hits give low values",0.723
same,normalized growth,"locus YIL147C, strain SLN1, hits give low values",0.97
same,normalized growth,[3],0.78
same,normalized growth,"locus YJL128C, strain PBS2, hits give low values",0.969
same,normalized growth,"locus YJL157C, strain FAR1, hits give low values",0.844
same,normalized growth,"locus YJR016C, strain ILV3, hits give low values",0.981
same,normalized growth,"locus YJR066W, strain TOR1 (second series), hits give low values",0.732
same,normalized growth,[4],0.684
same,normalized growth,"locus YKL048C, strain ELM1, hits give low values",0.864
same,normalized growth,"locus YKL067W, strain YNK1, hits give low values",0.852
same,normalized growth,"locus YKL101W, strain HSL1, hits give low values",0.795
same,normalized growth,"locus YKL193C, strain SDS22, hits give low values",0.977
same,normalized growth,"locus YKL203C, strain TOR2, hits give low values",0.852
same,normalized growth,[5],0.628 (active)
same,normalized growth,"locus YLR133W, strain CKI1, hits give low values",0.861
same,normalized growth,"locus YLR403W, strain SFP1, hits give low values",0.818
same,normalized growth,"locus YML070W, strain DAK1, hits give low values",0.804
same,normalized growth,"locus YMR001C, strain CDC5, hits give low values",0.971
same,normalized growth,"locus YMR205C, strain PFK2 (second series), hits give low values",0.868
same,normalized growth,"locus YMR277W, strain FCP1, hits give low values",0.976
same,normalized growth,"locus YNL006W, strain LST8, hits give low values",0.996
same,normalized growth,"locus YNL020C, strain ARK1, hits give low values",0.88
same,normalized growth,"locus YNL161W, strain CBK1, hits give low values",0.973
same,normalized growth,[6],0.782
same,normalized growth,"locus YNL207W, strain RIO2, hits give low values",0.978
same,normalized growth,"locus YNL222W, strain SSU72, hits give low values",0.975
same,normalized growth,"locus YNL307C, strain MCK1 (second series), hits give low values",0.78
same,normalized growth,"locus YOL078W, strain AVO1, hits give low values",0.97
same,normalized growth,"locus YOL136C, strain PFK27, hits give low values",0.829
same,normalized growth,"locus YOR061W, strain CKA2, hits give low values",0.882
same,normalized growth,"locus YOR119C, strain RIO1, hits give low values",0.855
same,normalized growth,[7],0.786
same,normalized growth,"locus YOR329C, strain SCD5, hits give low values",0.985
same,normalized growth,"locus YPL031C, strain PHO85, hits give low values",0.794
same,normalized growth,"locus YPL153C, strain RAD53, hits give low values",0.776
same,normalized growth,"locus YPL204W, strain HRR25, hits give low values",0.791
same,normalized growth,"locus YPL209C, strain IPL1, hits give low values",0.98
same,normalized growth,[8],0.642 (active)
same,normalized growth,"locus YPR025C, strain CCL1, hits give low values",0.982
same,normalized growth,"locus YPR106W, strain ISR1, hits give low values",0.988
same,normalized growth,"locus YPR111W, strain DBF20, hits give low values",0.984
same,normalized growth,"strain NNK1, hits give low values",0.999
same,normalized growth,"strain TSCII, hits give low values",0.969
CC(=O)Nc1ccc(S(=O)(=O)c2ccc(NC(C)=O)cc2)cc1,normalized growth,"locus YAL021C, strain ccr4, hits give low values",1.03
same,normalized growth,"locus YAL026C, strain drs2, hits give low values",1.02
same,normalized growth,"locus YAL030W, strain snc1, hits give low values",1.02
same,normalized growth,"locus YBL061C, strain skt5, hits give low values",1.02
same,normalized growth,"locus YBR009C, strain hhf1, hits give low values",0.997
same,normalized growth,"locus YBR023C, strain chs3, hits give low values",1.01
same,normalized growth,"locus YBR171W, strain sec66, hits give low values",1.02
same,normalized growth,"locus YBR231C, strain swc5, hits give low values",1.02
same,normalized growth,"locus YBR279W, strain paf1, hits give low values",1.01
same,normalized growth,"locus YCL011C, strain gbp2, hits give low values",1.01
same,normalized growth,"locus YCL016C, strain dcc1, hits give low values",0.995
same,normalized growth,"locus YCL069W, strain vba3, hits give low values",1.02
same,normalized growth,"locus YCR088W, strain abp1, hits give low values",1.01
same,normalized growth,"locus YDL005C, strain med2, hits give low values",1.01
same,normalized growth,"locus YDL040C, strain nat1, hits give low values",1.02
same,normalized growth,"locus YDR001C, strain nth1, hits give low values",1.02
same,normalized growth,"locus YDR069C, strain doa4, hits give low values",1.02
same,normalized growth,"locus YDR137W, strain rgp1, hits give low values",1.03
same,normalized growth,"locus YDR159W, strain sac3, hits give low values",0.97
same,normalized growth,"locus YDR195W, strain ref2",1.02
same,normalized growth,"locus YDR297W, strain sur2, hits give low values",1.01
same,normalized growth,"locus YDR334W, strain swr1, hits give low values",1.02
same,normalized growth,"locus YDR335W, strain msn5, hits give low values",1.01
same,normalized growth,"locus YDR392W, strain spt3, hits give low values",0.998
same,normalized growth,"locus YEL003W, strain gim4, hits give low values",1.02
same,normalized growth,"locus YEL037C, strain rad23, hits give low values",1.02
same,normalized growth,"locus YEL061C, strain CIN8 (second series), hits give low values",1.02
same,normalized growth,"locus YER015W, strain faa2, hits give low values",1.02
same,normalized growth,"locus YER016W, strain bim1, hits give low values",0.996
same,normalized growth,"locus YER111C, strain swi4, hits give low values",1.01
same,normalized growth,"locus YER155C, strain BEM2 (second series), hits give low values",1.04
same,normalized growth,"locus YFR010W, strain ubp6, hits give low values",1.01
same,normalized growth,"locus YGL167C, strain pmr1, hits give low values",1.01
same,normalized growth,"locus YGL173C, strain kem1, hits give low values",1.02
same,normalized growth,"locus YGL227W, strain vid30, hits give low values",1.01
same,normalized growth,"locus YGL240W, strain doc1, hits give low values",1.02
same,normalized growth,"locus YGL253W, strain hxk2, hits give low values",1
same,normalized growth,"locus YHR013C, strain ard1, hits give low values",1.03
same,normalized growth,"locus YHR027C, strain rpn1, hits give low values",1.01
same,normalized growth,[1],1.07
same,normalized growth,[2],1.09
same,normalized growth,"locus YHR142W, strain chs7, hits give low values",1.02
same,normalized growth,"locus YJL092W, strain hpr5, hits give low values",1
same,normalized growth,"locus YJL095W, strain BCK1 (second series), hits give low values",1.01
same,normalized growth,[3],1.01
same,normalized growth,"locus YJL115W, strain asf1, hits give low values",1.02
same,normalized growth,"locus YJL129C, strain trk1, hits give low values",0.999
same,normalized growth,"locus YJL154C, strain vps35, hits give low values",1.02
same,normalized growth,"locus YJL164C, strain tpk1, hits give low values",1
same,normalized growth,"locus YJL166W, strain qcr8, hits give low values",1.02
same,normalized growth,"locus YJL187C, strain SWE1, hits give low values",1.01
same,normalized growth,[4],0.988
same,normalized growth,"locus YKL160W, strain elf1, hits give low values",1.01
same,normalized growth,"locus YKR026C, strain gcn3, hits give low values",0.999
same,normalized growth,"locus YKR091W, strain srl3, hits give low values",1.01
same,normalized growth,"locus YLL001W, strain dnm1, hits give low values",1.01
same,normalized growth,"locus YLL026W, hits give low values",1.01
same,normalized growth,"locus YLL041C, strain sdh2, hits give low values",0.997
same,normalized growth,"locus YLR027C, strain aat2, hits give low values",1
same,normalized growth,[5],0.972
same,normalized growth,"locus YLR221C, strain rsa3, hits give low values",0.987
same,normalized growth,"locus YLR258W, strain gsy2, hits give low values",1.02
same,normalized growth,"locus YLR262C, strain YPT6 (second series), hits give low values",1.04
same,normalized growth,"locus YLR320W, strain mms22, hits give low values",1.03
same,normalized growth,"locus YLR342W, strain FKS1, hits give low values",1.01
same,normalized growth,"locus YLR357W, strain rsc2, hits give low values",1.01
same,normalized growth,"locus YLR370C, strain arc18, hits give low values",1.01
same,normalized growth,"locus YLR384C, strain iki3, hits give low values",1.01
same,normalized growth,"locus YML120C, strain ndi1, hits give low values",1.03
same,normalized growth,"locus YMR058W, strain fet3, hits give low values",1.01
same,normalized growth,"locus YMR125W, strain sto1, hits give low values",1.01
same,normalized growth,"locus YMR129W, hits give low values",1.02
same,normalized growth,"locus YMR205C, strain PFK2, hits give low values",1.01
same,normalized growth,"locus YMR231W, strain pep5, hits give low values",1.01
same,normalized growth,"locus YNL071W, strain lat1, hits give low values",1.02
same,normalized growth,[6],0.971
same,normalized growth,"locus YNL209W, strain ssb2, hits give low values",1.01
same,normalized growth,"locus YNL248C, strain rpa49, hits give low values",1.02
same,normalized growth,"locus YNL322C, strain KRE1 (second series), hits give low values",1.01
same,normalized growth,"locus YNR049C, strain mso1, hits give low values",1.01
same,normalized growth,"locus YOR001W, strain rrp6, hits give low values",1.02
same,normalized growth,"locus YOR070C, strain gyp1, hits give low values",1.01
same,normalized growth,"locus YOR080W, strain dia2, hits give low values",1.02
same,normalized growth,"locus YOR083W, strain WHI5, hits give low values",0.979
same,normalized growth,"locus YOR106W, strain vam3, hits give low values",1.02
same,normalized growth,[7],1.05
same,normalized growth,"locus YOR265W, strain rbl2, hits give low values",1.01
same,normalized growth,"locus YOR270C, strain vph1, hits give low values",1.02
same,normalized growth,"locus YOR290C, strain snf2, hits give low values",1.01
same,normalized growth,"locus YPL051W, strain arl3, hits give low values",1.01
same,normalized growth,"locus YPL078C, strain atp4, hits give low values",1.02
same,normalized growth,"locus YPL106C, strain sse1, hits give low values",1.02
same,normalized growth,"locus YPL240C, strain hsp82, hits give low values",1
same,normalized growth,[8],1.08
